DAX1 inh-1: inhibitors of human orphan nuclear receptor DAX1 (NR0B1). P51843. HEK293 Gal4-DAX1 luciferase reporter, luminescence. inhibition, % at 6.75 µM. 340,000 compounds, 0.99% hits. AID 504766;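 active means inhibition above the mean over all tested compounds plus 3 SD, cut at about 4.2% in these data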;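 further: inhibition shows as a rise in luminescence from relieved DAX1 repression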
hgDAF-12 ag: hgDAF-12 agonism, primary luciferase screen; activation, % at 6.8 µM; 370,000 compounds, 1.8% hits; AID 687014; HEK293 GAL4-hgDAF12 UAS-luciferase reporter, agonist luminescence; normalized to butyrate control;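 active means activation above a cutoff set at the mean of all screened compounds plus 3 SD, cut at about 10% in these data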
DAX1 inh-2: inhibitors of DAX1 repression of SF-1 activated StAR promoter. HEK293T StAR-luciferase reporter, SF-1/DAX-1 repression relief. inhibition, % at 6.8 µM. 370,000 compounds, 1.1% hits;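 active means inhibition above the mean over all tested compounds plus 3 SD, cut at about 3.6% in these data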;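 further: higher inhibition means more luminescence from relief of DAX-1 repression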
hcDAF12 agonist: H. contortus DAF-12 activation, primary screen | HEK293 hcDAF-12 lit1-tk-luc reporter, luminescence; 0% DMSO, 100% Δ7-dafachronic acid | activation, % at 6.8 µM | 370,000 compounds, 1.4% hits | AID 652067;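 active means activation above the mean of all tested compounds plus 3 SD, cut at about 5.5% in these data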
ssDAF-12 act: S. stercoralis DAF-12 activation, primary screen; HEK293 ssDAF-12/GRIP1 lit1-tk-luc reporter, luminescence; % of 3 µM dafachronic acid response; activation, % at 6.8 µM; 370,000 compounds, 1% hits; AID 652126;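 active means activation above the mean over all tested compounds plus 3 SD, cut at about 0.9% in these data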
AHR act: human AHR activation. 320,000 compounds, 2.5% hits. AHR-responsive luciferase reporter cells, luminescence. P35869. activation, % at 5 µM; in the data active means activation above about 47%
Target sequence (P35869 whole entry, looked up): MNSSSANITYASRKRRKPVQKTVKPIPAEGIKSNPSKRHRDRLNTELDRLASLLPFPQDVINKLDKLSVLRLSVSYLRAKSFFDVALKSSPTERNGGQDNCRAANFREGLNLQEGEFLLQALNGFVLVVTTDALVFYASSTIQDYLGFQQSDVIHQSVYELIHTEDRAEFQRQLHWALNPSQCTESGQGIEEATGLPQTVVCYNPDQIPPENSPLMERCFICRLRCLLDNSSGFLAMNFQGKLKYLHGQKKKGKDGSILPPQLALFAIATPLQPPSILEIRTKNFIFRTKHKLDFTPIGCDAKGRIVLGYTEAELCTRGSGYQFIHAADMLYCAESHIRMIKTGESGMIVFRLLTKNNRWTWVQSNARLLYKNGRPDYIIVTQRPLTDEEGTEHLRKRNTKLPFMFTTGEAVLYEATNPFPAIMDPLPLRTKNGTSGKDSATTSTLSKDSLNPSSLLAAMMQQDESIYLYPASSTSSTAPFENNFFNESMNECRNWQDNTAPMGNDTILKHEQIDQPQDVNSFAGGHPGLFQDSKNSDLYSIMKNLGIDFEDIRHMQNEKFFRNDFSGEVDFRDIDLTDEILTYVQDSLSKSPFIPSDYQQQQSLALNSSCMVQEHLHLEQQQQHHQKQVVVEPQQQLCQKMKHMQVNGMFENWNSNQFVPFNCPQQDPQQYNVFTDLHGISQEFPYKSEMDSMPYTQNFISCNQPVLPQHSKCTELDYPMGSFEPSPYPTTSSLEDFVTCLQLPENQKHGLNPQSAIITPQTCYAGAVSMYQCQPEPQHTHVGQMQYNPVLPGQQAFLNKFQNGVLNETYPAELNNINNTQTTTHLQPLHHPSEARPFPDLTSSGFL
AHR act cf: confirmation of human aryl hydrocarbon receptor activators | shares compounds with AHR act | human cells, AHR-responsive luciferase reporter, luminescence | activation, % at 9 µM | 2,300 compounds, 87% hits; in the data active means activation above about 49%;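 further: HepG2 hepatoma cells carrying a DRE-driven firefly luciferase reporter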
PXR counter: activates human PXR in AHR activator counter-screen; shares compounds with AHR act; cell-based PXR reporter, luciferase luminescence; activation, % at 11.6 µM; 2,300 compounds, 88% hits; AID 434939; in the data active means activation above about 11%;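 further: human hepatoma DPX-2 cells expressing full-length human PXR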
DAX1 inh confirm: NR0B1 (human) inhibition, confirmation | shares compounds with DAX1 inh-2 | HEK293T StAR-promoter luciferase reporter, SF-1/DAX-1 repression | inhibition, % at 6.8 µM | 2,400 compounds, 87% hits | AID 652134;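 active means inhibition above the average of every tested compound plus 3 SD, cut at about 3.8% in these data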;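 further: active compounds raise luminescence by relieving repression of the StAR reporter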
SF1 mutant ctr: nonselective inhibitor or artifact in SF-1 mutant DAX1 counter-screen; 2,400 compounds, 78% hits; inhibition, % at 6.8 µM; AID 652136; HEK293 StAR-luciferase, SF-1 AF2 mutant, luminescence; shares compounds with DAX1 inh-2;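 active means inhibition above the mean of all tested compounds plus 3 SD, cut at about 3% in these data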
LXR ag: LXR-beta agonism as hcDAF-12 counter-screen. shares compounds with hcDAF12 agonist. HEK293 Gal4-LXR tk-luc reporter, luminescence, 24 h; normalized: DMSO 0%, positive control 100%. activation, % at 6.8 µM. 3,400 tested, under 10 active. AID 743027;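 active means mean percent activation of the reporter above a cutoff set as the average over tested compounds plus their standard deviation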
hcDAF12 ag: hcDAF-12 agonism, confirmation assay. shares compounds with hcDAF12 agonist. HEK293 hcDAF-12 lit1-tk-luc reporter, luminescence; % of Δ7-dafachronic acid response. activation, % at 6.8 µM. 3,400 compounds, 61% hits. AID 743032;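 active means mean activation across triplicate tests above the threshold derived from the earlier primary screen, cut at about 5.5% in these data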
hgDAF12 ag: hgDAF-12 agonism, confirmation assay | shares compounds with hgDAF-12 ag | HEK293 GAL4-hgDAF12 luciferase reporter, agonist mode; percent of butyrate response | activation, % at 6.8 µM | 3,300 compounds, 80% hits | AID 743050;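 active means mean activation over triplicate wells above the hit cutoff derived from the earlier primary screen, cut at about 11% in these data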
LXR ag 2: LXR-beta agonism as DAF-12 counter-screen | shares compounds with hgDAF-12 ag | HEK293 Gal4-LXR luciferase reporter, 24 h | activation, % at 6.8 µM | 3,300 tested, under 10 active | AID 743051;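 active means mean activation of the triplicate above a set limit carried over from the primary screen, none filed active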
Large screens that a line does not name were inactive (follow-up assays come after a bar, where shown). In the library only some 5.7% were active in any assay of this set; here they are far more common.

Cc1ccc(NC(=S)NNC(=S)Nc2ccc(C)cc2)cc1	none (no result: AHR act)
COc1cc(C(=O)Nc2ccc(Cl)c([N+](=O)[O-])c2)cc(OC)c1OC	none
CN(C)C(=O)c1cc(-c2ccccc2)no1	none
O=c1sc2ccccc2n1CCOc1ccccc1	hgDAF-12 ag 15, hcDAF12 agonist 5.6, AHR act 109 | AHR act cf 123 | PXR counter 30 | hgDAF12 ag 12 | LXR ag 2 inactive
COc1ccc(-c2csc(Nc3cccc(C)n3)n2)cc1	DAX1 inh-1 8.7, hgDAF-12 ag 14, hcDAF12 agonist 6.8, ssDAF-12 act 1.0, AHR act 88 | AHR act cf 97 | PXR counter 19 | LXR ag inactive | hcDAF12 ag inactive | hgDAF12 ag 19 | LXR ag 2 inactive
Brc1ccc(-c2noc(-c3ccccn3)n2)o1	hgDAF-12 ag 20, hcDAF12 agonist 10, ssDAF-12 act 1.4, AHR act 101 | AHR act cf 71 | PXR counter 25 | LXR ag inactive | hcDAF12 ag 7.8 | hgDAF12 ag 21 | LXR ag 2 inactive
Cc1c(-c2ccc(Br)cc2)nc2ccccn12	hgDAF-12 ag 15, DAX1 inh-2 4.0, hcDAF12 agonist 8.4, ssDAF-12 act 1.4, AHR act 165 | AHR act cf 172 | PXR counter 15 | LXR ag inactive | hcDAF12 ag 7.5 | hgDAF12 ag 15 | LXR ag 2 inactive
O=[N+]([O-])c1ccccc1-c1nc(-c2ccc(Br)o2)no1	hgDAF-12 ag 21, DAX1 inh-2 4.5, hcDAF12 agonist 15, ssDAF-12 act 2.8, AHR act 112 | AHR act cf 109 | PXR counter 47 | LXR ag inactive | hcDAF12 ag 8.6 | hgDAF12 ag 18 | LXR ag 2 inactive
CCc1nnc(NC(=O)c2sc3nc4c(cc3c2N)CCCCC4)s1	hgDAF-12 ag 16, DAX1 inh-2 5.0, hcDAF12 agonist 6.7, AHR act 124 | AHR act cf inactive | PXR counter 36 | DAX1 inh confirm 12 | SF1 mutant ctr 7.8 | LXR ag inactive | hcDAF12 ag 6.5 | hgDAF12 ag 14 | LXR ag 2 inactive
CC(=O)Nc1cccc(C(=O)OCC(=O)N2CCC(c3ccccc3)=N2)c1	none
CCCc1nc2oc3ccccc3c(=O)c2c(=O)n1-c1ccc(C)cc1	hcDAF12 agonist 11, ssDAF-12 act 1.9, AHR act 81 (no result: DAX1 inh-1) | AHR act cf 76 | PXR counter 68 | LXR ag inactive | hcDAF12 ag 12
COc1ccc(CNS(=O)(=O)CCNC(=O)c2ccc(OC)cc2)cc1	none
CCOC(=O)[C@]12CCCC=C1N(CCC1=CCCCC1)C(=O)[C@H](CC(=O)NCC1CCCCC1)C2	none (no result: DAX1 inh-1, AHR act)
CC1=C(C(=O)c2ccccc2)C(c2ccc(OC(F)F)cc2)NC(=S)N1 (centres undefined)	none
Cc1cc(/C=N/NC(=O)c2cccs2)c(C)n1-c1cnccn1	hgDAF-12 ag 16, DAX1 inh-2 3.9, AHR act 110 | AHR act cf 118 | PXR counter 21 | hgDAF12 ag 15 | LXR ag 2 inactive
Cc1ccccc1Nc1n[nH]c(C)c1[N+](=O)[O-]	hcDAF12 agonist 9.0, AHR act 80 | AHR act cf 106 | PXR counter 22 | LXR ag inactive | hcDAF12 ag inactive
CN1CCN(C(=O)c2cc(-c3ccccc3)on2)CC1	none
COc1ccccc1-c1nnc(NC(=O)C(C)Sc2nncn2C)s1 (centres undefined)	none
COc1ccc(Nc2nccc(-c3cccc(N)c3)n2)cc1	hgDAF-12 ag 34, hcDAF12 agonist 13, AHR act 132 | AHR act cf 54 | PXR counter 30 | LXR ag inactive | hcDAF12 ag 8.7 | hgDAF12 ag 21 | LXR ag 2 inactive
COc1ccccc1-c1noc(-c2cccs2)n1	hgDAF-12 ag 19, hcDAF12 agonist 8.7, AHR act 86 | AHR act cf 144 | PXR counter 17 | LXR ag inactive | hcDAF12 ag inactive | hgDAF12 ag 23 | LXR ag 2 inactive
CC(C)C(NS(=O)(=O)c1cccc(C(F)(F)F)c1)C(=O)O (centres undefined)	none
CCOc1ccccc1NC(=O)c1cc(Cl)ccc1NC(=O)c1ccco1	none
CCc1nc2oc3ccccc3c(=O)c2c(=O)n1-c1ccccc1	hgDAF-12 ag 13, hcDAF12 agonist 8.8, ssDAF-12 act 1.2, AHR act 99 | AHR act cf 118 | PXR counter 24 | LXR ag inactive | hcDAF12 ag 8.7
Cc1cccc(Nc2nc(-c3ccc(F)cc3)cs2)n1	DAX1 inh-1 9.3, hgDAF-12 ag 16, hcDAF12 agonist 13, ssDAF-12 act 2.8, AHR act 79 | AHR act cf 111 | PXR counter 10 | LXR ag inactive | hcDAF12 ag 9.6 | hgDAF12 ag 18 | LXR ag 2 inactive
Cc1ccnc2ccc(-c3nc4ccccc4o3)cc12	hgDAF-12 ag 13, hcDAF12 agonist 7.8, ssDAF-12 act 1.0, AHR act 87 | AHR act cf 183 | PXR counter 54 | LXR ag inactive | hcDAF12 ag 12
